Source: the supplement of paper PMC8047044
Counter-ions that a name gives are not always drawn.

The molecules below were run on Neuro-2a (assay: neurite formation score, plate-normalized to DMSO control mean 5.04 (score (0-8 scale)); higher = more or longer neurites). Settings: 1 µM.
Experimental: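 Neuro-2a mouse neuroblastoma cells in PLL-coated 96-well plates were pre-treated for 1 h in DMEM(+) with each kinase inhibitor at 1 µM, then switched to serum-free DMEM(-) with inhibitor to induce neurite outgrowth and fixed about 2-3 h later. Three blinded observers scored neurite formation from 0 (no neurites) to 8 (long neurites on almost all cells).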
`Nc1nc(Nc2ccc3c(c2)CCC(N2CCCC2)CC3)nn1-c1cc2c(nn1)-c1ccccc1CCC2` (stereo not given) was tested, and the neurite formation score was 4.24.
`CNc1nc(Nc2ccc(C(=O)N3CCOCC3)cc2OC)ncc1Cl` was tested, and the neurite formation score was 4.96.
`N#Cc1c(NC(=O)c2cccc3ccccc23)sc2c1CCCC2` showed a neurite formation score of 0.543.
Molecule `CC(C)c1cc(CNc2nc(Nc3cc(C4CC4)[nH]n3)cc(N3CCN(C)CC3)n2)on1` has a neurite formation score of 0.692.
With `N#CC[C@H](C1CCCC1)n1cc(-c2ncnc3[nH]ccc23)cn1` [Ruxolitinib phosphate] the neurite formation score was 5.02.
`Cc1cc(Nc2cc(N3CCN(C)CC3)nc(/C=C/c3ccccc3)n2)n[nH]1` gave a neurite formation score of 3.02.
`CCn1c(=O)c(-c2ccc(-c3cncs3)cc2Cl)cc2cnc(Nc3ccc(N4CCN(C)CC4)cc3)nc21` gave a neurite formation score of 4.96.
`O=C1NC(=NCc2cccs2)S/C1=C\c1ccc2ncccc2c1` showed a neurite formation score of 5.63.
In the case of `CN(C)C1CCN(C(=O)c2ccc(NC(=O)Nc3ccc(-c4nc(N5CCOCC5)nc(N5CCOCC5)n4)cc3)cc2)CC1`, the neurite formation score was 4.14.
Molecule `c1cn2cc(-c3ccc4cn[nH]c4c3)nc(Nc3ccc(N4CCOCC4)cc3)c2n1` has a neurite formation score of 4.54.
`C=CC(=O)Nc1cccc(Nc2nc(Nc3ccc(N4CCN(C(C)=O)CC4)cc3OC)ncc2C(F)(F)F)c1` gave a neurite formation score of 4.24.
In the case of `COc1ccc(CNC(=O)Nc2ncc([N+](=O)[O-])s2)cc1`, the neurite formation score was 4.91.
In the case of `Oc1cccc(-c2nc(N3CCOCC3)c3oc4ncccc4c3n2)c1` [PI-103 Hydrochloride], the neurite formation score was 4.69.
`CCNc1nc(Nc2cc(F)c(C(=O)N3CCOCC3)cc2OC)ncc1C(F)(F)F` was tested, and the neurite formation score was 3.21.
In the case of `CCN(CC)CCCC(C)Nc1ccnc2cc(Cl)ccc12` (stereo not given) [Chloroquine diphosphate], the neurite formation score was 4.96.
